The results in this text go back to PubChem BioAssay (NCI).

Among the test systems are NCI-H23 lung; NCI-H226 lung; NCI-H322M lung; HOP-62 NSCLC; NCI-H460 lung; HOP-92 NSCLC; NCI-H522 lung; A549/ATCC NSCLC; 786-0 renal; COLO 205 colon; DU-145 prostate; K-562 leukemia; MALME-3M melanoma; MDA-MB-231 breast; RXF 393 renal; SF-268 CNS; SF-295 CNS; SF-539 CNS; UACC-257 melanoma; M14 melanoma.
Holding throughout (test): NCI-60 one-dose screen, 48 h (100 = growth as untreated, 0 = no growth, -100 = all killed)
Common to all, as to details: 10 µM unless noted

This is part of a sample that, as a whole, favours compounds with a hit. Of some 83,000 tested, about 20% had one in any assay.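 Negative percent growth values reflect cell death: -40 means 40% of the cells present at the start died, and -100 means all died.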 Values without a mark were called inactive. The source made the active and inactive calls. Rule for the calls: active = growth percent below 10; inactive = the rest.

Consider `COc1ccc2[nH]c(=O)c(/C=C/C(=O)c3ccccc3OC)cc2c1`, for which the growth with NCI-H23 lung was 21.3%; in the test on NCI-H226 lung, 38.9%; with NCI-H322M lung it was 18.3%; in the test with HOP-62 NSCLC it was 8.67% (active); in the test on NCI-H460 lung it was 1.79% (active); in the test on HOP-92 NSCLC it was -12% (active). Besides, the growth in the test on NCI-H522 lung is 3.93% (active); in the test on A549/ATCC NSCLC, 10.4%; in the test with 786-0 renal, 8.21% (active); with COLO 205 colon, 20.4%; in the test with DU-145 prostate, 10.8%; in the test on K-562 leukemia it was 4.24% (active). For the same compound, the growth in the test on MALME-3M melanoma is 38.6%; in the test on MDA-MB-231 breast, 0.317% (active); in the test on RXF 393 renal, -7.9% (active); with SF-268 CNS, 9.36% (active); in the test with SF-295 CNS, 8.29% (active); with SF-539 CNS it was -10% (active). Besides, the growth is 37.6% in the test with UACC-257 melanoma and 13.8% in the test with M14 melanoma.
On to `N#C/C(=C/c1ccc(O)c([N+](=O)[O-])c1)c1nc(-c2ccc([N+](=O)[O-])cc2)cs1`, for which the growth was 13.6% in the test on NCI-H23 lung; 52% in the test with NCI-H226 lung; 52.8% with NCI-H322M lung; 86.8% in the test on HOP-62 NSCLC; 20.5% with NCI-H460 lung; -8.22% (active) in the test on HOP-92 NSCLC. In addition, the growth in the test with NCI-H522 lung was 11.2%; in the test on A549/ATCC NSCLC, 27.1%; in the test with 786-0 renal, 51.9%; in the test with COLO 205 colon, 51.2%; in the test on DU-145 prostate, 60.3%; in the test with K-562 leukemia, 19.5%. In addition, the growth was 30.5% in the test with MALME-3M melanoma; 39.5% in the test on MDA-MB-231 breast; 77.7% in the test on RXF 393 renal; 50.5% in the test with SF-268 CNS; 29.6% with SF-295 CNS; 47.2% in the test with SF-539 CNS. Further, the results for the growth with UACC-257 melanoma and in the test with M14 melanoma were 20.2% and 41.5%, respectively.
Consider `C=C1C(=O)O[C@H]2[C@H]1CC/C(COC(=O)Nc1nc3ccccc3[nH]1)=C\CC[C@@]1(C)O[C@@H]21`, for which the growth was 70.9% in the test on NCI-H23 lung; 79.8% in the test with NCI-H226 lung; 105% with NCI-H322M lung; 89.9% in the test with HOP-62 NSCLC; 91.4% with NCI-H460 lung; 50.4% in the test on HOP-92 NSCLC. For the same compound, the growth with NCI-H522 lung is -27.2% (active); in the test on A549/ATCC NSCLC it was 95.5%; in the test on 786-0 renal, 80%; in the test on COLO 205 colon, 17.3%; with DU-145 prostate, 36.3%; in the test on K-562 leukemia, 13.5%. The growth in the test on MALME-3M melanoma is 48.6%; with MDA-MB-231 breast, 66.1%; in the test with RXF 393 renal, 30.6%; in the test on SF-268 CNS it was 94.3%; with SF-295 CNS it was 107%; in the test with SF-539 CNS, 61.1%. Further, the growth in the test with UACC-257 melanoma was 76.2%; in the test with M14 melanoma, 46.4%.
In the case of `CC1CCN(CCCCCOc2ccc3oc4ccccc4c(=O)c3c2)CC1`, the growth in the test with NCI-H23 lung was 75.6%; with NCI-H226 lung it was 90.6%; with NCI-H322M lung it was 78.7%; in the test on HOP-62 NSCLC it was 98.6%; with NCI-H460 lung it was 81.8%; with HOP-92 NSCLC, 83.7%. For the same compound, the growth in the test with NCI-H522 lung was 76.2%; in the test on A549/ATCC NSCLC, 73.5%; with 786-0 renal, 75.7%; in the test with COLO 205 colon, 58.5%; in the test on DU-145 prostate, 83.9%; with K-562 leukemia it was 33.7%. In addition, the growth was 44.4% with MALME-3M melanoma; 76.5% in the test on MDA-MB-231 breast; 69.1% in the test with RXF 393 renal; 79.3% in the test with SF-268 CNS; 89.8% in the test with SF-295 CNS; 77.8% in the test on SF-539 CNS. For the same compound, the growth with UACC-257 melanoma was 9.5% (active); in the test with M14 melanoma, 41%.
For the compound `COc1ccc(Cl)c([N+](=O)[O-])c1`, the growth was 98.5% in the test with NCI-H23 lung; 101% with NCI-H226 lung; 98.8% in the test on NCI-H322M lung; 93.4% in the test on HOP-62 NSCLC; 108% in the test on NCI-H460 lung; 98% with HOP-92 NSCLC. Also, the growth was 95.7% with NCI-H522 lung; 99.6% in the test with A549/ATCC NSCLC; 99.2% with 786-0 renal; 116% with COLO 205 colon; 108% with DU-145 prostate; 99.8% with K-562 leukemia. For the same compound, the growth in the test on MALME-3M melanoma was 106%; in the test on MDA-MB-231 breast it was 102%; in the test on RXF 393 renal, 108%; in the test with SF-268 CNS it was 104%; with SF-295 CNS, 98%; in the test on SF-539 CNS, 91.9%. For the same compound, the growth is 111% in the test on UACC-257 melanoma and 96.3% with M14 melanoma.
For `COc1cc(C)ccc1Oc1nc(Nc2ccc(N3CCOCC3)cc2)ncc1N=Cc1cc(C(F)(F)F)cc(C(F)(F)F)c1`, the growth in the test with NCI-H23 lung is 70.4%; in the test with NCI-H226 lung, 55.4%; with NCI-H322M lung, 79.7%; with HOP-62 NSCLC it was 61.1%; in the test with NCI-H460 lung, 44.6%; with HOP-92 NSCLC, 67.8%. Further, the growth with NCI-H522 lung was 27.3%; with A549/ATCC NSCLC, 70%; in the test on 786-0 renal, 76.6%; in the test on COLO 205 colon, 68.3%; in the test with DU-145 prostate, 83.7%; in the test with K-562 leukemia, 37.7%. The growth with MALME-3M melanoma was 91.7%; in the test on MDA-MB-231 breast it was 82.9%; in the test with RXF 393 renal, 38.4%; with SF-268 CNS it was 69%; in the test with SF-295 CNS, 75.8%; in the test on SF-539 CNS, 73.8%. The values for the growth with UACC-257 melanoma and in the test with M14 melanoma were 79.2% and 77.7%, respectively.
For `O=C1c2ccccc2C(=O)c2c1oc1c2c(=O)[nH]c2ccccc21`, the growth was 66% in the test on NCI-H23 lung; 78.5% in the test on NCI-H226 lung; 89.3% in the test on NCI-H322M lung; 119% in the test with HOP-62 NSCLC; 68.3% with NCI-H460 lung; 71.4% in the test with HOP-92 NSCLC. For the same compound, the growth is 54.8% with NCI-H522 lung; 97.2% in the test with A549/ATCC NSCLC; 102% in the test with 786-0 renal; 109% in the test on COLO 205 colon; 82% in the test on DU-145 prostate; 55.2% in the test on K-562 leukemia. Also, the growth is 124% with MALME-3M melanoma; 10.3% in the test on MDA-MB-231 breast; 97.2% with RXF 393 renal; 91% with SF-268 CNS; 92.7% in the test with SF-295 CNS; 90.3% in the test with SF-539 CNS. The growth in the test on UACC-257 melanoma is 112%; in the test with M14 melanoma, 73.4%.
